# High-throughput results deposited in PubChem by National Center for Advancing Translational Sciences (NCATS).
# KDM4E inh: qHTS Assay for Inhibitors of Human Jumonji Domain Containing 2E (JMJD2E). JMJD2E catalytic domain, FDH-coupled NADH fluorescence (FDH is formaldehyde dehydrogenase). Potency, µM (series often up to 57.1 µM), for the others: at the top dose activity change, negative = inhibition, hits mostly inhibitors. hit rate 1.6% among 230,000; active means well fitted inhibition curve with a large enough effect, not every such curve was filed as active; inconclusive means small, poorly fitted or top-dose-only effect, or another doubt; inactive means no such curve, though single readings can be large or run the other way;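 further: potency means the concentration at half of the fitted maximal effect; 0% = wells with enzyme and -100% = buffer wells without enzyme; nearly all actives have a fitted effect of over 50% in size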
# CtBP-E1A blk: qHTS Assay for Inhibitors of the CtBP/E1A Interaction. AID 651724, 2012. hit rate 0.49% among 340,000. AlphaScreen GST-E1A/His-CtBP binding, 1536-well; hits give low values. activity change, % (no concentration beside the values). CtBP / adenovirus E1A interaction (AlphaScreen)
#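 Protein mix (5X: 125 nM each GST-E1A, His-CtBP) was incubated with pinned compound 2 h at 37 deg C in dark, in 50 mM Tris pH 8.0 buffer with 300 mM NaCl. Glutathione donor and nickel acceptor beads followed; AlphaScreen signal read after 1 h.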
# L3MBTL1 block: qHTS Assay for the Inhibitors of L3MBTL1; hit rate 0.66% among 230,000; AlphaScreen L3MBTL1–H3K9me1 peptide binding; AID 485360, 2010; Potency, µM (top dose mostly 57.1 µM), for the others: top-dose activity, negative = inhibition, most hits filed as inhibitors; Lethal(3)malignant brain tumor-like protein 1 (Homo sapiens), Q9Y468; active means well fitted inhibition curve with a large enough effect; inconclusive means small, poorly fitted or top-dose-only effect; inactive means no such curve, though single readings can be large or run the other way; further: potency means the concentration at half of the fitted maximal effect; nearly all actives have a fitted effect of over 60% in size
# Target sequence (Q9Y468 whole entry, looked up): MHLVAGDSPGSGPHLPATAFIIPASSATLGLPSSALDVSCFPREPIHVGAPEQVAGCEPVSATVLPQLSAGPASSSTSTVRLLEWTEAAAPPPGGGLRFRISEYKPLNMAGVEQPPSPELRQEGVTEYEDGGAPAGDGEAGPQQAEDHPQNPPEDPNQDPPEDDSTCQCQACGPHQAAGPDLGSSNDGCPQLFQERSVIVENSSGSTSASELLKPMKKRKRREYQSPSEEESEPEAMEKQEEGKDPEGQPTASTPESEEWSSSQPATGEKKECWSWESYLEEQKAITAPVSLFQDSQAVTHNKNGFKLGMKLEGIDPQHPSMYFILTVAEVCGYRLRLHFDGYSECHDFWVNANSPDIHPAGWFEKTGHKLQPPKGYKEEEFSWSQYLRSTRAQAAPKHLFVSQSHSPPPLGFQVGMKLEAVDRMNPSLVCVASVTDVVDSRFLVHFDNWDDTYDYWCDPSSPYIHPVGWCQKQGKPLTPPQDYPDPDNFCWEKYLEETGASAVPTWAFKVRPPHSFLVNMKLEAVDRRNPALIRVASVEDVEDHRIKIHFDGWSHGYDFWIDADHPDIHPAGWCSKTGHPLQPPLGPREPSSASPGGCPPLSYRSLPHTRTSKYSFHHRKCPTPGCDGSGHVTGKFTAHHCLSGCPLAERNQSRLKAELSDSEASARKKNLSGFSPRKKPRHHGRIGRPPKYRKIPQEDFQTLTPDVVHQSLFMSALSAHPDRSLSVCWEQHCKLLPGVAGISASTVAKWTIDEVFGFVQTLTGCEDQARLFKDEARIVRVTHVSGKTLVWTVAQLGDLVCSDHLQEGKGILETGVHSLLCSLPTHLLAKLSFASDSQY
#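 Read-out is AlphaScreen signal from streptavidin donor and nickel chelate acceptor beads (10 ug/mL final each) bridging L3MBTL1 (50 nM) and biotinylated K9-monomethylated H3(1-15) peptide (75 nM), after 30 min compound exposure at room temperature.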
# Six1-Eya2 inh: qHTS Assay for Inhibitors of the Six1/Eya2 Interaction; Homeobox protein SIX1 (Homo sapiens) + Protein phosphatase EYA2 (Homo sapiens), …; AlphaScreen GST-Six1/His-Eya2 binding, biochemical; hits give low values; hit rate 0.56% among 360,000; AID 651725, 2012; activity change, % (concentration not given with the values)
#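 GST-Six1 + His-Eya2 (5X stock: 250/500 nM); Tris pH 8.0, 300 mM NaCl, 0.05% BSA, 0.02% Tween 20; GSH donor/Ni acceptor beads; 1 h 37 °C dark; AlphaScreen readout.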
# Starred values were filed as active, the others as inactive; ? = inconclusive; . = no result given; ! = a repeat was not active; [ ] = remark or other dose. This excerpt belongs to a sample that is enriched for hits. Unless noted, no stated cut-off is given here; in the data, active means activity change below about -65%; inconclusive means mostly about -30% to -63%; inactive means weaker than that. Unless noted, on the % scale 0 is the no-effect control and ±100 the full control effect.
SMILES,KDM4E inh,CtBP-E1A blk,L3MBTL1 block,Six1-Eya2 inh
Cc1ccccc1-n1c(O)c(C(c2ccncc2)c2c(O)n(-c3ccccc3C)c(=O)[nH]c2=O)c(=O)[nH]c1=O,18µM*,12,.,5
COc1cccc(N2C(=O)/C(=C/c3ccc(C)o3)C(=O)NC2=S)c1,.,.,.,-18
Cc1cc(C(C#N)c2ccc(Cl)cc2)c(Cl)cc1NC(=O)c1cc(I)cc(I)c1O (stereo not drawn),.,13,?,9
C[Se]C[C@@H](N)C(=O)O,.,4,0%,-4
CC(=NCc1ccco1)c1c(O)n(-c2ccccc2C)c(=O)[nH]c1=O,-11%,-12,4%,-5
CNC(=O)[C@@H]1C[C@H]1[C@@H](NP(=O)(c1ccccc1)c1ccccc1)c1ccccc1,-5%,.,.,.
CCOc1ccc(-n2c(O)c(C=Nc3ccc(N(CC)CC)cc3)c(=O)[nH]c2=O)cc1,-6%,12,.,-4
O=C1NC(=S)N(Cc2ccco2)C(=O)/C1=C\c1cccs1,14µM*,.,.,.
COc1cc(C2c3cc4c(cc3C(O)C3COC(=O)C23)OCO4)cc(OC)c1O (stereo not drawn),0%,.,.,.
CCOC(=O)C(C)Oc1cc(C)cc2oc(=O)c3c(c12)CCCC3 (stereo not drawn),13µM*,-24,14%,2
CC(CO)(CO)N=Cc1c(O)n(-c2cccc3ccccc23)c(=O)[nH]c1=O,-2%,3,.,1
CN(N=O)c1ccc(O)c(O)c1,10µM*,.,.,.
NC(Cc1ccc(F)cc1)c1csc(Nc2ccccn2)n1 (stereo not drawn),.,-91*,.,-86*
Cc1cc(C)cc(N2C(=O)NC(=O)/C(=C\c3cccn3-c3ccccc3)C2=O)c1,6%,6,1%,9
O=C(N/N=C/c1c(O)n(-c2cccc3ccccc23)c(=O)[nH]c1=O)c1ccncc1,13µM*,?,?,?
COc1ccccc1-n1c(O)c(/C=N/NC(=S)Nc2ccccc2)c(=O)[nH]c1=S,28µM*,.,41%,-2
C[C@]12CCC3C(CC[C@]4(O)C[C@@H](O)CC[C@]34C=O)[C@@]1(O)CC[C@@H]2C1=CC(=O)OC1 (stereo partly drawn),3%,.,.,.
O=C1NC(=O)N(Cc2ccccc2)C(=O)/C1=C/C=C/c1ccco1,-15%,-3,28µM*,5
OC[C@@H]1CCCN2CCCC[C@@H]12,2%,.,.,.
COc1ccc(CC2NC[C@H](O)[C@H]2OC(C)=O)cc1 (stereo partly drawn),7%,.,.,.
COc1ccccc1N1C(=O)NC(=O)/C(=C/c2ccc([N+](=O)[O-])s2)C1=O,?,-26,.,?
Oc1ccc(/C=N/NP(=S)(c2ccccc2)c2ccccc2)c(O)c1O,14µM*,-2,.,-10
COc1cccc(N2CCN(Cc3ccc(Cl)cc3)CC2)c1,20µM*,-13,-24%,-19
CN1Cc2ccccc2[C@@H]2c3cccc4[nH]cc(c34)C[C@H]21,10µM*,.,.,.
O=C(N/N=C/c1c(O)n(CCc2ccc(F)cc2)c(=O)[nH]c1=O)c1ccccc1,20µM*,-5,.,-9
SMILES,KDM4E inh,CtBP-E1A blk,L3MBTL1 block,Six1-Eya2 inh
COc1ccc(CN2C(=O)NC(=O)/C(=C/c3ccc([N+](=O)[O-])s3)C2=O)cc1,25µM*,?,28µM*,?
O=C(O)c1ccccc1-c1c2cc(Br)c(=O)cc-2oc2[c]([Hg])c(O)c(Br)cc12,5µM*,.,.,.
NC(Cc1ccc(F)cc1)c1csc(Nc2cnccn2)n1 (stereo not drawn),.,-83*,.,-74*
O=C(N/N=C/c1c(O)n(CCc2ccccc2)c(=O)[nH]c1=O)c1ccncc1,28µM*,?,-18%,?
CCOc1ccc(N=Cc2c(O)n(-c3ccc(C)c(C)c3)c(=O)[nH]c2=O)cc1,145%,14,.,0
CCN(CC)c1ccc(N=Cc2c(O)n(-c3ccccc3)c(=O)[nH]c2=O)cc1,7.9µM*,.,.,-6
C[C@]12CCC3C(CC[C@H]4C[C@@H](O)CC[C@]34C)[C@@H]1CCC2=O (stereo partly drawn),-6%,.,.,.
COc1ccccc1-n1c(O)c(C=NCc2ccc3c(c2)OCO3)c(=O)[nH]c1=O,-21%,4,-1%,1
Cc1c(OCC(F)(F)F)ccnc1CS(=O)c1nc2ccccc2[nH]1 (stereo not drawn),14µM*!,7,-17%,0
O=C(O)COc1ccccc1,.,5,1%,1
COc1ccc(CN2C(=O)NC(=O)/C(=C\c3cc(OC)c(OC)c(OC)c3)C2=O)cc1,9%,-12,.,-8
Cc1ccc(N2C(=O)/C(=C/c3ccc(CN(CCC#N)S(C)(=O)=O)o3)C(=O)NC2=S)cc1,?,-15,32µM*,?
Cc1ccc(-n2c(O)c(/C=N/NC(=O)c3ccncc3)c(=O)[nH]c2=O)cc1C,22µM*,4,-5%,-27
